# Test results reported in ChEMBL document CHEMBL4513216, “Probing the Open Global Health Chemical Diversity Library for Multistage-Active Starting Points for Next-Generation Antimalarials” (ACS Infect Dis, 2020).
# Hit rate of the full screen: of about 68,000 compounds, about 2,700 (4%) showed an effect of 50% or more. This excerpt belongs to a sample that is enriched for strong results.
# System: Plasmodium berghei
# Test: Screen against P. berghei liver stage (PbLuc), transformed with Luciferase, at 2uM
# Format: functional, HepG2
# Details: tested at 2 uM
row,Structure (SMILES),INHIBITION [%]
1,Cc1nn(C)c(N2CCOCC2)c1CNCC1CCCN1C (stereo not drawn),53.98
2,COc1cc2c(cc1C(=O)N1CC(c3ccncc3)C1)CCC2,51.96
3,c1ncc(Nc2nccc(C3CCCCN3CC3CCCCC3)n2)cn1 (stereo not drawn),-8.23
4,O=C1CCCN1Cc1ncn2c1CN(C(=O)c1cccc(F)c1)CCC2,21.33
5,CC(=O)N(Cc1ncc(C)o1)C1CCN(Cc2noc(C)n2)C1 (stereo not drawn),71.13
6,CC(C)c1cnc(CN(C)C2CCN(CCc3cnn(C)c3)C2)o1 (stereo not drawn),5.59
7,N#CCCn1nc(C(F)(F)F)c2c1CCC2,10.83
8,CN1Cc2c(C(=O)NC3CCCCC3)ncn2-c2ccccc2S1(=O)=O,-2.38
9,CCC(CO)(CO)NC(=O)C1CCC(=O)N(CCc2ccccc2)C1 (stereo not drawn),-19.02
10,CC(C)[C@H]1CN(c2cnccn2)C[C@@H]1NC(=O)C1(C#N)CCOCC1,2.3
11,O=C(NCCOc1ccc(Cl)cn1)Nc1cccnc1,-1.56
12,Cc1c(Cl)cc(C(=O)N(CCO)Cc2nccn2C)cc1Cl,55.84
13,Cc1cccc(C(=O)N2CCCC(Cc3cncc4ccccc34)C2)n1 (stereo not drawn),33.77
14,CC(C1CC1)N(CC(=O)NC(=O)NC1CC1)C1CC1 (stereo not drawn),31.39
15,COCCN(C(=O)c1cc(C)no1)c1ccc(C#N)cc1,-43.03
16,COC1CCN(C(=O)c2csc(-c3ccccc3F)n2)CC1,10.91
17,Cc1nccc([C@@H]2C[C@H]3CN(S(=O)(=O)c4ccccc4)C[C@H]3O2)n1,32.41
18,O=C(c1cc[nH]n1)N1CCc2ncnc(N3CCSCC3)c2CC1,24.55
19,Cc1oncc1C(=O)NCc1cc(=O)n2c(n1)CN(C(C)C)CCC2,4.42
20,O=C(NCC1CCCOC1)c1ccc(-c2ccccc2)[nH]c1=O (stereo not drawn),4.96
21,c1ccc(CN2CCC(Cc3noc(C4CC4)n3)CC2)cc1,17.33
22,CC(C)C(C(=O)N1CCCN(c2nccs2)CC1)n1cncn1 (stereo not drawn),15.47
23,O=S(=O)(NCc1ccccc1)Nc1ccc(-n2cncn2)cc1,4.12
24,CN(C)c1nccc(C2CN(c3ccccc3)CCO2)n1 (stereo not drawn),-39.97
25,CCC(CN1CCOCC1)n1cncc1-c1ccc2c(c1)CCN2CC (stereo not drawn),8.33
26,Cc1cc(C[C@@H]2COC[C@H]2NCc2ccc(C)c(C)c2)on1,53.24
27,CC(CN1CCCC1=O)NC(=O)c1ccc(C(F)(F)F)[nH]c1=O (stereo not drawn),-85.12

row,Structure (SMILES),INHIBITION [%]
1,Cc1ccc([C@]2(O)CC[C@H]3CN(Cc4cc(C)c(O)c(C)c4)C[C@H]32)nc1,13.65
2,CC(=O)c1cc(C(=O)NC2(c3ccccc3)CCC2)n(C)c1,10.43
3,Cn1ccnc1CN(CCO)C(=O)c1cc2ccccc2o1,22.27
4,CC1CCN(Cc2cnc(S(=O)(=O)CC3CC3)n2CC2CCCO2)CC1 (stereo not drawn),-14.32
5,Cc1ccoc1C(=O)N1CCn2cc(CN3CCCC3)nc2C1,37.2
6,O=C(Nc1cccc(OC(F)F)c1)C1CN(S(=O)(=O)C2CC2)C1,21
7,Fc1ccc(CN2CCC3(CCCN(c4nncs4)C3)C2)cc1 (stereo not drawn),3
8,O=C(NCC1CCCOC1)c1ccc(-c2cccs2)[nH]c1=O (stereo not drawn),38.67
9,Clc1ccccc1CCN1CCN(c2ccc3nncn3n2)CC1,50.77
10,CCOC(=O)CSc1ccc(-c2nc(C)no2)cn1,70.75
11,COCCCNC(=O)NCc1nc(C)c(C)o1,-62.18
12,O=C(NCc1nnc2ccccn12)N1CCOC(c2cccs2)C1 (stereo not drawn),50.46
13,Cc1nc(Nc2nccs2)cc(C2CCCN2)n1 (stereo not drawn),-26.8
14,CN(CC(=O)Nc1ccccc1C(=O)NC1CC1)Cc1ccccc1Cl,19.66
15,CCc1nc(-c2ccc(C(=O)N3CCC4(CC3)OCCO4)cc2)no1,59.75
16,Cc1nc(CN2CCCC(c3nc(C)n4c(C)c(C)sc34)C2)co1 (stereo not drawn),-12.89
17,COc1ccc(C(=O)N2CC(c3ccncc3)C2)c(OC)c1OC,45.56
18,COCCN1CCOCC12CCN(C(=O)c1cccnc1)CC2,0.91
19,COc1c[nH]c(C(=O)N2CCN(c3cccc(Cl)c3)CC2)cc1=O,22.88
20,COc1cc(NC(=O)c2ccccc2F)c(C(=O)N(C)C)cc1OC,5.52
21,CN1CCc2nc(C3CCCN(S(=O)(=O)c4ccccc4)C3)ncc2C1 (stereo not drawn),64.55
22,CS(=O)(=O)N1C[C@@H]2CC[C@H]1CN(Cc1ccncc1)C2,-56.9
23,CN(C)C[C@]12COC[C@H]1CN(C(=O)Cc1ccc3c(c1)OCO3)C2,-2.21
24,CCCc1nc(C)c(C(=O)NS(=O)(=O)c2cccnc2)s1,-25.2
25,CS(=O)(=O)N1C[C@H]2CN(CC3CC3)C(=O)[C@H]2C1,-30.69
26,COc1ccccc1[C@@H]1CN(Cc2cnn(C)c2C)C[C@H]1C(=O)O,0.12
